Where a name gives a salt, the structure may show the parent alone.
Assays:
Assay in all cases: Euclidean distance of Cell Painting phenotypic profile (signed KS, 77 features) to DMSO centroid (dimensionless distance); 5 or 10 uM (library dependent); higher = stronger phenotypic change vs DMSO (phenoactivity)
Details in all cases: 48 h
786-O = test system: 786-O
Procedure, shortened: (§1)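 Phenoactivity is computed as Euclidean distance to the median vehicle profile. The profiles, drawn from 77 Harmony features scored as signed Kolmogorov-Smirnov statistics versus same-plate vehicle wells, were corrected for plate position, correlation-weighted and replicate-averaged at the top dose. Stained cells were imaged confocally at 20X (9 fields/well) after 48 h with library compounds at 10 or 5 uM, 0.1% DMSO final, in five cancer lines and a healthy fibroblast line.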

A549 = test system: A549
Procedure, shortened: as §1

DU145 = test system: DU145
Procedure, shortened: as §1

FB = test system: FB
Procedure, shortened: as §1

HEPG2 = test system: HEPG2
Procedure, shortened: as §1

OVCAR4 = test system: OVCAR4
Procedure, shortened: as §1

| Structure (SMILES) | Euclidean distance (786-O) | Euclidean distance (A549) | Euclidean distance (DU145) | Euclidean distance (FB) | Euclidean distance (HEPG2) | Euclidean distance (OVCAR4) |
| --- | --- | --- | --- | --- | --- | --- |
| N=C(N)NCCC[C@H](N)C(=O)O [L-Arginine HCl (L-Arg)] | 1.3 | 0.522 | 0.828 | 0.796 | 0.566 | 1.14 |
| CN(C)CCCN1c2ccccc2CCc2ccccc21 [Imipramine HCl] | 1.05 | 0.896 | 1.15 | 1.55 | 1.13 | 1.33 |
| O=C(NC[C@H](O)CO)c1ccncc1Nc1ccc(I)cc1F | 2.39 | 2.67 | 2.49 | 3.7 | 1.53 | 2.4 |
| O=C(c1cn(Cc2cncn2Cc2ccc(Br)cc2)cc1-c1cccc2ccccc12)N1CCOCC1 | 2.26 | 2.37 | 1.56 | 2.75 | 1.15 | 1.92 |
| CCS(=O)(=O)N1CCN(c2ccc(Nc3ncc(C(N)=O)c(NC4CC4)n3)cc2)CC1 | 2.57 | 3.03 | 3.16 | 2.62 | 2.51 | 3.39 |
| CC[C@H](C)[C@H](NC(=O)[C@H](Cc1ccc(O)cc1)NC(=O)[C@@H](NC(=O)[C@H](CCCN=C(N)N)NC(=O)[C@@H](N)CC(=O)O)C(C)C)C(=O)N[C@@H](Cc1cnc[nH]1)C(=O)N1CCC[C@H]1C(=O)N[C@@H](Cc1ccccc1)C(=O)O [Angiotensin II human Acetate] | 1.66 | 0.986 | 0.817 | 1.24 | 0.532 | 0.985 |
| CCN(CC)CCCC(C)Nc1c2ccc(Cl)cc2nc2ccc(OC)cc12 (stereo unspecified) [Quinacrine Dihydrochloride Dihydrate] | 4.25 | 5.06 | 4.71 | 6.12 | 4.78 | 4.71 |
| CCOC(=O)CCC(=O)O[C@H]1[C@H](O[C@@H]2[C@@H](C)[C@H](O[C@H]3C[C@@](C)(OC)[C@@H](O)[C@H](C)O3)[C@@H](C)C(=O)O[C@H](CC)[C@@](C)(O)[C@H](O)[C@@H](C)C(=O)[C@H](C)C[C@@]2(C)O)O[C@H](C)C[C@@H]1N(C)C [Erythromycin Ethylsuccinate] | 1.09 | 0.82 | 1.09 | 1.04 | 0.715 | 1.3 |
| O=C(O)Cc1ccccc1Nc1c(Cl)cccc1Cl [Diclofenac Sodium] | 1.2 | 0.988 | 0.729 | 1.14 | 0.995 | 0.677 |
| C=C1CCN([C@H](C)[C@](O)(Cn2cncn2)c2ccc(F)cc2F)CC1 [Efinaconazole] | 0.843 | 0.567 | 0.723 | 0.84 | 0.73 | 0.881 |
| Nc1nccc(Oc2ccc(NC(=O)c3c[nH]cc(-c4ccc(F)cc4)c3=O)cc2F)c1Cl | 1.57 | 1.17 | 1.56 | 1.94 | 1.17 | 1.62 |
| C[C@H](CCC(=O)NCCS(=O)(=O)O)[C@H]1CC[C@H]2[C@@H]3[C@@H](O)C[C@@H]4C[C@H](O)CC[C@]4(C)[C@H]3CC[C@]12C [Tauroursodeoxycholic Acid (TUDCA)] | 0.663 | 1.8 | 0.772 | 1.04 | 0.686 | 1.23 |
| C[C@H]1[C@H](C)CC[C@]2(C(=O)O)CC[C@]3(C)C(=CC[C@@H]4[C@@]5(C)C[C@@H](O)[C@H](O)[C@@](C)(CO)[C@@H]5CC[C@]43C)[C@H]12 [Asiatic Acid] | 0.996 | 0.839 | 1.11 | 1.04 | 1.24 | 0.885 |
| Cc1ccsc1/C=C/C1=NCCCN1C [Morantel tartrate] | 0.593 | 0.834 | 0.571 | 1.19 | 0.557 | 1.21 |
| CC(=O)c1cc([N+](=O)[O-])c(Sc2ccc(F)cc2F)s1 | 0.453 | 0.953 | 0.697 | 0.781 | 2.06 | 1.97 |
| CC(=O)OCC(=O)[C@@]1(O)[C@H](C)C[C@H]2[C@@H]3CCC4=CC(=O)C=C[C@]4(C)[C@@]3(F)[C@@H](O)C[C@@]21C [Dexamethasone Acetate] | 1.08 | 2.1 | 2.41 | 1.85 | 0.691 | 1.67 |
| C[C@@]12C[C@@]3(O)O[C@@H](O1)[C@]1(COC(=O)c4ccccc4)[C@H]3C[C@@]12O[C@@H]1O[C@H](CO)[C@@H](O)[C@H](O)[C@H]1O [Paeoniflorin] | 1.19 | 0.375 | 0.983 | 0.985 | 0.474 | 1.17 |
| CCCC(CCC)C(N)=O [Valpromide] | 0.509 | 1.08 | 1 | 1.42 | 0.77 | 1.44 |
| Nc1ncc2ncn(CC3(OCP(=O)(O)O)CC3)c2n1 [Besifovir] | 1.03 | 0.329 | 1.01 | 1.2 | 0.716 | 0.915 |
| CC(CNC(=O)c1cccnc1)NC(=O)c1cccnc1 (stereo unspecified) [Nicaraven] | 1.31 | 0.748 | 1 | 1 | 2.29 | 1.91 |
| O=C(O)/C=C/c1cnc[nH]1 [Urocanic acid] | 1.13 | 0.682 | 0.798 | 0.718 | 0.554 | 1.26 |
| CCOC(=O)[C@H]1O[C@@H]1C(=O)N[C@@H](CC(C)C)C(=O)NCCC(C)C [Aloxistatin] | 0.731 | 2.18 | 1.26 | 1.17 | 0.539 | 0.987 |
| O=c1cc(N2CCOCC2)oc2c(-c3ccccc3)cccc12 | 1.73 | 1.09 | 1.16 | 1.79 | 1.66 | 2.16 |

| Structure (SMILES) | Euclidean distance (786-O) | Euclidean distance (A549) | Euclidean distance (DU145) | Euclidean distance (FB) | Euclidean distance (HEPG2) | Euclidean distance (OVCAR4) |
| --- | --- | --- | --- | --- | --- | --- |
| OCC(CO)N[C@H]1C[C@](O)(CO)[C@@H](O)[C@H](O)[C@H]1O [Voglibose] | 0.92 | 0.919 | 0.846 | 0.977 | 1.06 | 1.34 |
| CC(CCc1ccc(O)cc1)NCC(O)c1ccc(O)cc1 (stereo unspecified) [Ractopamine HCl] | 0.802 | 0.83 | 0.987 | 1.14 | 0.522 | 1.07 |
| Cc1cc(C(=O)NOCCO)c(Nc2ccc(I)cc2F)n(C)c1=O | 2.89 | 2.95 | 2.82 | 4.35 | 1.48 | 1.72 |
| CN(C)C(=O)C(CCN1CCC(O)(c2ccc(Cl)cc2)CC1)(c1ccccc1)c1ccccc1 [Loperamide HCl] | 1.64 | 2.14 | 1.81 | 1.85 | 2.35 | 1.42 |
| C#C[C@]1(O)CC[C@H]2[C@@H]3CCC4=Cc5oncc5C[C@]4(C)[C@H]3CC[C@@]21C [Danazol] | 1.02 | 1.02 | 1.43 | 0.594 | 1.3 | 1.02 |
| C=CC(=O)Nc1cccc(Nc2nc(Nc3ccc(N4CCN(C(C)=O)CC4)cc3OC)ncc2C(F)(F)F)c1 | 1.04 | 0.866 | 0.799 | 1.01 | 0.62 | 0.883 |
| NCCCC[C@H](NC(=O)[C@@H](NC(=O)[C@H](Cc1c[nH]c2ccccc12)NC(=O)[C@H](CCCCN)NC(=O)[C@H](CCCCN)NC(=O)[C@H](Cc1c[nH]c2ccccc12)NC(=O)[C@H](Cc1c[nH]c2ccccc12)NC(=O)[C@H](CCCCN)NC(=O)[C@@H](N)CCCCN)C(c1ccccc1)c1ccccc1)C(N)=O | 4.67 | 1.24 | 1.35 | 1.8 | 1.2 | 2.23 |
| Oc1cc(O)c2c(c1)OC(c1ccc(O)c(O)c1)C(O)C2 (single isomer, unassigned; (+)) [(+)-Catechin] | 0.785 | 0.904 | 0.506 | 0.842 | 0.247 | 0.849 |
| COc1cc2nccc(Oc3ccc(NC(=O)Nc4cc(C)on4)c(Cl)c3)c2cc1OC [Tivozanib (AV-951)] | 2.03 | 2.81 | 1.83 | 2.67 | 2.21 | 2.39 |
| CNCCC=C1c2ccccc2CCc2ccccc21 [Nortriptyline hydrochloride] | 1.69 | 1.13 | 1.37 | 1.82 | 1.8 | 1.69 |
| COc1ccc([C@H]2CNC(=O)C2)cc1OC1CCCC1 [S- (+)-Rolipram] | 1.12 | 1.46 | 1 | 0.792 | 1.24 | 1.49 |
| COc1cc(N2CCN(C)CC2)ccc1Nc1nccc(-c2cn(C)c3cnccc23)n1 | 2.55 | 1.56 | 1.34 | 2.68 | 1.53 | 2.69 |
| COc1cc(/C=C/C(=O)O)ccc1O [Sodium ferulate] | 1.56 | 1.15 | 1.14 | 1.08 | 1.11 | 1.46 |
| C[C@@H]1O[C@@H]1P(=O)(O)O [Fosfomycin Disodium] | 1.44 | 0.52 | 0.647 | 0.793 | 0.716 | 0.92 |
| C=CC(=O)Nc1cccc(Nc2nc(Nc3ccc(OCCOC)cc3)ncc2F)c1 [Spebrutinib (CC-292. AVL-292)] | 2.73 | 3.75 | 3.51 | 3.98 | 3.25 | 2.96 |
| CN(C)CC/C=C1/c2ccccc2COc2ccc(CC(=O)O)cc21 [Olopatadine HCl] | 0.847 | 0.745 | 0.865 | 1.38 | 0.686 | 0.734 |
| CC(C(=O)O)c1cccc(Oc2ccccc2)c1 (stereo unspecified) [Fenoprofen calcium hydrate] | 1.27 | 0.707 | 0.898 | 0.869 | 0.486 | 1.2 |
| N#Cc1ccc(Oc2ccc3c(c2)COB3O)cc1 [Crisaborole (AN2728)] | 1.25 | 1 | 0.832 | 0.837 | 2.52 | 1.91 |
| NC(=O)/N=N/C(N)=O [Azodicarbonamide] | 1.07 | 0.533 | 1.15 | 0.879 | 1.28 | 1.14 |
| O=C(Nc1cc(Cl)cc(Cl)c1O)c1c(O)c(Cl)cc(Cl)c1Cl [Oxyclozanide] | 1.04 | 0.69 | 0.929 | 0.828 | 0.649 | 1.52 |
| CC(=O)OC(C)C[N+](C)(C)C (stereo unspecified) [Methacholine chloride] | 0.977 | 1.02 | 1.24 | 0.67 | 0.576 | 1.45 |
| CNC(=O)c1nn(C)c2c1C(C)(C)Cc1cnc(Nc3ccc(N4CCN(C)CC4)cc3)nc1-2 | 2.4 | 3.03 | 2.9 | 3.36 | 2.65 | 2.9 |
| C[C@@H](O)[C@H]1C(=O)N2C(C(=O)O)=C(S[C@@H]3CN[C@H](C(=O)N(C)C)C3)[C@H](C)[C@H]12 [Meropenem Trihydrate] | 1.26 | 1.2 | 0.738 | 0.87 | 1.01 | 0.913 |

Source: the supplement of paper PMC10127200
